Measured values from ChEMBL document CHEMBL4513146, “CO-ADD screening of Karazin Kharkiv National University (Ukraine) compounds”.
Results with a measured potency or affinity are listed apart.

What was measured:
Klebsiella pneumoniae = conditions: Concentration 32 ug.mL-1;; ASSAY_TEST Inhibition of Bacterial Growth; detection method Absorption (OD600); MEDIA CAMHB; plate type 384well; NBS; CORNING #3640; time 18 hr
Candida albicans = conditions: Concentration 32 ug.mL-1; ASSAY_TEST Inhibition of Fungal Growth; detection method Absorption (OD530)
Cryptococcus neoformans = conditions: Concentration 32 ug.mL-1; ASSAY_TEST Inhibition of Fungal Growth; detection method Resazurin; Absorption (OD600-OD570); plate type 384well; NBS; CORNING #3640

## COc1cccc(Oc2nccn3c(=O)n(CC(=O)Nc4ccc5c(c4)OCCO5)nc23)c1
Klebsiella pneumoniae
  Inhibition: 1.41%
Candida albicans
  Inhibition: 7.65%
Cryptococcus neoformans
  Inhibition: -9.22%

## O=C(Cn1nc2c(SCc3ccccc3)nccn2c1=O)NCc1ccccc1
Klebsiella pneumoniae
  Inhibition: -8.41%
Candida albicans
  Inhibition: 20.32%
Cryptococcus neoformans
  Inhibition: -13.69%

## CCOc1ccc(-n2ccn3c(SCC(N)=O)nnc3c2=O)cc1
Klebsiella pneumoniae
  Inhibition: 16.24%
Candida albicans
  Inhibition: 1.43%
Cryptococcus neoformans
  Inhibition: -5.27%

## Cc1ccc(-c2cc3c4nn(CC(=O)NCc5ccccc5Cl)c(=O)n4ccn3n2)cc1C
Klebsiella pneumoniae
  Inhibition: 7.47%
Candida albicans
  Inhibition: -1.05%
Cryptococcus neoformans
  Inhibition: -5.01%

## O=C(Cn1nc2c(N3CCOCC3)nccn2c1=O)Nc1ccc(Cl)cc1F
Klebsiella pneumoniae
  Inhibition: 19.61%
Candida albicans
  Inhibition: 2.13%
Cryptococcus neoformans
  Inhibition: -2.72%

## O=C(Cn1nc2ccc(SCc3ccc(Cl)cc3)nn2c1=O)Nc1ccccc1
Klebsiella pneumoniae
  Inhibition: 9.67%
Candida albicans
  Inhibition: 9.5%
Cryptococcus neoformans
  Inhibition: -21.41%

## COc1ccc(CNC(=O)CSc2nnc3c4cc(-c5ccccc5)nn4ccn23)cc1
Klebsiella pneumoniae
  Inhibition: 15.76%
Candida albicans
  Inhibition: 0.38%
Cryptococcus neoformans
  Inhibition: -28.39%

## O=c1n(Cc2c(F)cccc2Cl)nc2ccc(-c3ccccc3)nn12
Klebsiella pneumoniae
  Inhibition: -0.01%
Candida albicans
  Inhibition: 8.72%
Cryptococcus neoformans
  Inhibition: -10.32%

## COc1cccc(-n2ccn3c(SCC(=O)Nc4cc(Cl)ccc4OC)nnc3c2=O)c1
Klebsiella pneumoniae
  Inhibition: 5.24%
Candida albicans
  Inhibition: 13.1%
Cryptococcus neoformans
  Inhibition: -11.15%

## CCOc1ccc(-n2ccn3c(SC(C)C(=O)Nc4ccc(OC)cc4)nnc3c2=O)cc1 (centres undefined)
Klebsiella pneumoniae
  Inhibition: 5.17%
Candida albicans
  Inhibition: 4.23%
Cryptococcus neoformans
  Inhibition: -11.44%

## CC(C)CCn1c(=O)c2sccc2n2c(=O)n(CC(=O)NC(C)C)nc12
Klebsiella pneumoniae
  Inhibition: 5.25%
Candida albicans
  Inhibition: -0.52%
Cryptococcus neoformans
  Inhibition: -18.15%

## Cc1nnc2ccc(S(=O)(=O)N(Cc3ccccc3F)c3cccc(F)c3)cn12
Klebsiella pneumoniae
  Inhibition: 4.31%
Candida albicans
  Inhibition: 10.13%
Cryptococcus neoformans
  Inhibition: -4.32%

## COc1ccc(N(Cc2ccc(F)cc2)S(=O)(=O)c2ccc3nncn3c2)cc1
Klebsiella pneumoniae
  Inhibition: 12.52%
Candida albicans
  Inhibition: 2.69%
Cryptococcus neoformans
  Inhibition: 2.37%

## CCCCOc1ccc(-c2cc3c4nnc(SCC(=O)Nc5cc(F)ccc5C)n4ccn3n2)cc1
Klebsiella pneumoniae
  Inhibition: -4.04%
Candida albicans
  Inhibition: 9.93%
Cryptococcus neoformans
  Inhibition: -31.79%

## Cc1ccc(NC(=O)CSc2nc3ccccc3n3c(C(C)C)nnc23)cc1Cl
Klebsiella pneumoniae
  Inhibition: 1.48%
Candida albicans
  Inhibition: -0.39%
Cryptococcus neoformans
  Inhibition: -22.27%

## Cc1ccccc1CN(c1ccc(Cl)cc1)S(=O)(=O)c1cccn2c(C)nnc12
Klebsiella pneumoniae
  Inhibition: 11.42%
Candida albicans
  Inhibition: 2.31%
Cryptococcus neoformans
  Inhibition: -9.98%

## O=C(CSc1nnc2c3cc(-c4ccccc4)nn3ccn12)NCc1ccc(Cl)cc1
Klebsiella pneumoniae
  Inhibition: 14.11%
Candida albicans
  Inhibition: 6.05%
Cryptococcus neoformans
  Inhibition: -28.72%

## CCCn1c(=O)c2sccc2n2c(=O)n(CC(=O)c3ccccc3)nc12
Klebsiella pneumoniae
  Inhibition: 3.65%
Candida albicans
  Inhibition: 4.43%
Cryptococcus neoformans
  Inhibition: -9.13%

## CCCCOc1ccc(-c2cc3c4nnc(SCC(=O)Nc5ccc(CC)cc5)n4ccn3n2)cc1
Klebsiella pneumoniae
  Inhibition: 9.73%
Candida albicans
  Inhibition: 2.18%
Cryptococcus neoformans
  Inhibition: -11.7%

## COC(=O)c1ccc(Cn2nc3ccc(S(=O)(=O)N4CCCCCC4)cn3c2=O)o1
Klebsiella pneumoniae
  Inhibition: 1.98%
Candida albicans
  Inhibition: -1.08%
Cryptococcus neoformans
  Inhibition: -5.87%

## COc1ccc(CNC(=O)Cn2nc3c(Oc4ccccc4C)nccn3c2=O)cc1
Klebsiella pneumoniae
  Inhibition: 7.26%
Candida albicans
  Inhibition: -2.47%
Cryptococcus neoformans
  Inhibition: -8.82%

## Cc1ccccc1Oc1nccn2c(=O)n(CC(=O)Nc3ccc(F)cc3F)nc12
Klebsiella pneumoniae
  Inhibition: 11.95%
Candida albicans
  Inhibition: -0.38%
Cryptococcus neoformans
  Inhibition: -8.47%

## COc1ccc(Cl)cc1NC(=O)CSc1nc2ccccc2n2c(C(C)C)nnc12
Klebsiella pneumoniae
  Inhibition: -0.34%
Candida albicans
  Inhibition: 58.61%
Cryptococcus neoformans
  Inhibition: -12.46%

## CCCCOc1ccc(-c2cc3c4nnc(SCC(=O)NCc5ccccc5)n4ccn3n2)cc1
Klebsiella pneumoniae
  Inhibition: -0.43%
Candida albicans
  Inhibition: 3.39%
Cryptococcus neoformans
  Inhibition: -8.72%

## COC(=O)c1ccc(NC(=O)Cn2nc3c4cc(-c5ccc(OC)cc5)nn4ccn3c2=O)cc1
Klebsiella pneumoniae
  Inhibition: 9.58%
Candida albicans
  Inhibition: 0.9%
Cryptococcus neoformans
  Inhibition: -33.46%

## COC(=O)c1ccccc1NC(=O)CSc1nc2ccccc2n2c(C(C)C)nnc12
Klebsiella pneumoniae
  Inhibition: 12.98%
Candida albicans
  Inhibition: -0.8%
Cryptococcus neoformans
  Inhibition: -7.61%

## CCC(C)NC(=O)Cn1nc2n(CCC(=O)NC3CCCCC3)c(=O)c3ccccc3n2c1=O (centres undefined)
Klebsiella pneumoniae
  Inhibition: -2.01%
Candida albicans
  Inhibition: 3.91%
Cryptococcus neoformans
  Inhibition: -20.86%

## Cc1cccc(NC(=O)Cn2nc3nc(N4CCCCCC4)ccn3c2=O)c1C
Klebsiella pneumoniae
  Inhibition: 16.3%
Candida albicans
  Inhibition: 1.23%
Cryptococcus neoformans
  Inhibition: -8.73%
